# According to PubChem BioAssay:
# The source made the active and inactive calls.
# Tests used:
# [1] = test system: PRMT1 (protein arginine N-methyltransferase 1); assay: PRMT1 binders on small-molecule microarrays, primary screen, biochemical, small-molecule microarray, 635 nm fluorescence (AID 1088); details: small-molecule microarray binding, higher = more signal;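 note: binding of Prmt1 protein to compounds spotted on small-molecule microarray slides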
# [2] = yeast growth modulation, basal conditions, primary screen, YJM789 clinical isolate, OD600, 24 h (AID 1089);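 note: growth of clinical yeast isolate S. cerevisiae YJM 789 seeded 1000 cells per well; test concentration not given here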; details: S. cerevisiae YJM789 growth, higher = more signal, called active from +8 up or from −8 down
# [3] = fission yeast growth modulation, primary screen, strain 972, OD600, 24 h, no modulator (AID 1090);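 note: basal condition with compound alone and no growth modifier present; test concentration not given here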; details: S. pombe 972 growth, higher = more signal, called active from +8 up or from −8 down
# [4] = S. cerevisiae growth modulation with rapamycin, primary screen, strain BY4716, OD600, 96 h (AID 1091); details: higher = more signal, called active from +8 up or from −8 down; note: test concentration not given here
# [5] = biological target: Torsin-1A-interacting protein 2 (Homo sapiens) (UniProt Q8NFQ8); assay: LULL1 binders on small-molecule microarray, primary screen, cell lysate, human LULL1 lysate, 635/667 nm fluorescence (AID 1092); details: hLULL1 lysate binding, 635 nm fluorescence, higher = more signal;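 note: probe is lysate of COS7 cells overexpressing human LULL1; score merges per-feature 667 nm fluorescence with signal-to-noise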
# [6] = E. coli growth modulation, two-sided OD650, primary screen, E. coli filamentation project, strain DRC41, 24 h (AID 1093); details: OD650, 24 h, higher = more signal, called active from +8 up or from −8 down;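 note: MC1000 strain lacking acrAB efflux and sulA so SOS filamentation is blocked; test concentration not given here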
# [7] = small-molecule microarray binders of probe aLefty2, primary screen, biochemical, biotinylated probe, 635/667 nm fluorescence (AID 1094); details: higher = more signal;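 note: score merges spot fluorescence near 667 nm with spot signal-to-noise ratio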
# [8] = test system: Noggin (protein binding on small-molecule microarray); assay: Noggin binders on small-molecule microarray, primary screen, biochemical, 635/667 nm fluorescence (AID 1095); details: 635 nm fluorescence, higher = more signal;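 note: score merges 667 nm feature fluorescence with signal to noise over triplicate slides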
# [9] = biological target: Neurogenic locus notch homolog protein 3 (Homo sapiens) (UniProt Q9UM47); assay: NOTCH3 binders on small-molecule microarray, primary screen, biochemical, 635/667 nm fluorescence (AID 1096); details: NOTCH3 binding, 635 nm fluorescence, higher = more signal
# [10] = small-molecule microarray binders of probe aEGFR, primary screen, biochemical, biotinylated probe, 635/667 nm fluorescence (AID 1097); details: higher = more signal;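 note: probe is a biotinylated anti-EGFR antibody binding compounds printed on slides; score combines fluorescence near 667 nm and signal to noise of each spot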
# [11] = test system: Plasmodium falciparum Sir2 (PF13_0152, Sir2A); assay: pfSir2 binders on small-molecule microarrays, primary screen, biochemical, small-molecule microarray, 635 nm fluorescence (AID 1098); details: small-molecule microarray binding, fluorescence 635 nm; higher = more signal;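 note: score merges spot fluorescence intensity with its signal-to-noise ratio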
# [12] = small-molecule microarray binders of probe aDKK1, primary screen, biochemical, biotinylated probe, 635/667 nm fluorescence (AID 1099); details: higher = more signal;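 note: score merges 667nm spot fluorescence with signal to noise across triplicate slides; reference of the scale not given here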
# [13] = small-molecule microarray binders of probe aCHRDL2, primary screen, biochemical, biotinylated probe, 635/667 nm fluorescence (AID 1100); details: higher = more signal
# [14] = splicing luciferase reporter signal modulators, primary screen, spliceosome inhibition project, cell-based, HEK293, splice +/- reporter (AID 1101); details: luminescence, 24 h, higher = more signal, called active from +8 up or from −8 down;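 note: HEK293 cells carrying a splicing-competent luciferase reporter gene; test concentration not given here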
# [15] = biological target: Fibroblast growth factor 10 (Homo sapiens) (UniProt O15520); assay: FGF10 binders on small-molecule microarrays, primary screen, biochemical, small-molecule microarray, 635 nm fluorescence (AID 1102); details: FGF10 binding, fluorescence 635 nm, higher = more signal
# [16] = test system: glycogen synthase kinase-3 (GSK3A per assay name; protocol says GSK3B); assay: GSK3 binders on small-molecule microarrays, primary screen, biochemical, small-molecule microarray, 635 nm fluorescence, GSK3A (AID 1103); details: small-molecule microarray binding, fluorescence 635 nm; higher = more signal; note: the record names both GSK3A and GSK3B
# [17] = biological target: Epidermal growth factor receptor (Homo sapiens) (UniProt P00533); assay: EGFR binders on small-molecule microarrays, primary screen, biochemical, small-molecule microarray, 635 nm fluorescence (AID 1104); details: EGFR binding, higher = more signal;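 note: score merges 667 nm emission intensity with spot signal to noise over triplicate slides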
# [18] = biological target: Follistatin-related protein 3 (Homo sapiens) (UniProt O95633); assay: FSTL3 binders on small-molecule microarrays, primary screen, biochemical, small-molecule microarray, 635 nm fluorescence (AID 1105); details: FSTL3 binding, higher = more signal;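 note: score merges emission near 667 nm and signal to noise per printed spot across three slides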
# [19] = biological target: Dickkopf-related protein 1 (Homo sapiens) (UniProt O94907); assay: DKK1 binders on small-molecule microarrays, primary screen, biochemical, small-molecule microarray, 635 nm fluorescence scan (AID 1106); details: DKK1 binding, higher = more signal;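 note: score merges emission near 667 nm with signal to noise over three replicate slides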
# [20] = test system: Inhibin beta A chain (activin A); assay: INHBA (activin A) binders on microarrays, primary screen, biochemical, small-molecule microarray, 635 nm fluorescence scan (AID 1107); details: small-molecule microarray binding, higher = more signal;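 note: mouse activin A protein probed at 4.33 µg/mL on printed slides; score merges bound-protein fluorescence near 667 nm with spot signal-to-noise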
# Neurogenic locus notch homolog protein 3 (Homo sapiens), sequence (Q9UM47 whole entry, looked up): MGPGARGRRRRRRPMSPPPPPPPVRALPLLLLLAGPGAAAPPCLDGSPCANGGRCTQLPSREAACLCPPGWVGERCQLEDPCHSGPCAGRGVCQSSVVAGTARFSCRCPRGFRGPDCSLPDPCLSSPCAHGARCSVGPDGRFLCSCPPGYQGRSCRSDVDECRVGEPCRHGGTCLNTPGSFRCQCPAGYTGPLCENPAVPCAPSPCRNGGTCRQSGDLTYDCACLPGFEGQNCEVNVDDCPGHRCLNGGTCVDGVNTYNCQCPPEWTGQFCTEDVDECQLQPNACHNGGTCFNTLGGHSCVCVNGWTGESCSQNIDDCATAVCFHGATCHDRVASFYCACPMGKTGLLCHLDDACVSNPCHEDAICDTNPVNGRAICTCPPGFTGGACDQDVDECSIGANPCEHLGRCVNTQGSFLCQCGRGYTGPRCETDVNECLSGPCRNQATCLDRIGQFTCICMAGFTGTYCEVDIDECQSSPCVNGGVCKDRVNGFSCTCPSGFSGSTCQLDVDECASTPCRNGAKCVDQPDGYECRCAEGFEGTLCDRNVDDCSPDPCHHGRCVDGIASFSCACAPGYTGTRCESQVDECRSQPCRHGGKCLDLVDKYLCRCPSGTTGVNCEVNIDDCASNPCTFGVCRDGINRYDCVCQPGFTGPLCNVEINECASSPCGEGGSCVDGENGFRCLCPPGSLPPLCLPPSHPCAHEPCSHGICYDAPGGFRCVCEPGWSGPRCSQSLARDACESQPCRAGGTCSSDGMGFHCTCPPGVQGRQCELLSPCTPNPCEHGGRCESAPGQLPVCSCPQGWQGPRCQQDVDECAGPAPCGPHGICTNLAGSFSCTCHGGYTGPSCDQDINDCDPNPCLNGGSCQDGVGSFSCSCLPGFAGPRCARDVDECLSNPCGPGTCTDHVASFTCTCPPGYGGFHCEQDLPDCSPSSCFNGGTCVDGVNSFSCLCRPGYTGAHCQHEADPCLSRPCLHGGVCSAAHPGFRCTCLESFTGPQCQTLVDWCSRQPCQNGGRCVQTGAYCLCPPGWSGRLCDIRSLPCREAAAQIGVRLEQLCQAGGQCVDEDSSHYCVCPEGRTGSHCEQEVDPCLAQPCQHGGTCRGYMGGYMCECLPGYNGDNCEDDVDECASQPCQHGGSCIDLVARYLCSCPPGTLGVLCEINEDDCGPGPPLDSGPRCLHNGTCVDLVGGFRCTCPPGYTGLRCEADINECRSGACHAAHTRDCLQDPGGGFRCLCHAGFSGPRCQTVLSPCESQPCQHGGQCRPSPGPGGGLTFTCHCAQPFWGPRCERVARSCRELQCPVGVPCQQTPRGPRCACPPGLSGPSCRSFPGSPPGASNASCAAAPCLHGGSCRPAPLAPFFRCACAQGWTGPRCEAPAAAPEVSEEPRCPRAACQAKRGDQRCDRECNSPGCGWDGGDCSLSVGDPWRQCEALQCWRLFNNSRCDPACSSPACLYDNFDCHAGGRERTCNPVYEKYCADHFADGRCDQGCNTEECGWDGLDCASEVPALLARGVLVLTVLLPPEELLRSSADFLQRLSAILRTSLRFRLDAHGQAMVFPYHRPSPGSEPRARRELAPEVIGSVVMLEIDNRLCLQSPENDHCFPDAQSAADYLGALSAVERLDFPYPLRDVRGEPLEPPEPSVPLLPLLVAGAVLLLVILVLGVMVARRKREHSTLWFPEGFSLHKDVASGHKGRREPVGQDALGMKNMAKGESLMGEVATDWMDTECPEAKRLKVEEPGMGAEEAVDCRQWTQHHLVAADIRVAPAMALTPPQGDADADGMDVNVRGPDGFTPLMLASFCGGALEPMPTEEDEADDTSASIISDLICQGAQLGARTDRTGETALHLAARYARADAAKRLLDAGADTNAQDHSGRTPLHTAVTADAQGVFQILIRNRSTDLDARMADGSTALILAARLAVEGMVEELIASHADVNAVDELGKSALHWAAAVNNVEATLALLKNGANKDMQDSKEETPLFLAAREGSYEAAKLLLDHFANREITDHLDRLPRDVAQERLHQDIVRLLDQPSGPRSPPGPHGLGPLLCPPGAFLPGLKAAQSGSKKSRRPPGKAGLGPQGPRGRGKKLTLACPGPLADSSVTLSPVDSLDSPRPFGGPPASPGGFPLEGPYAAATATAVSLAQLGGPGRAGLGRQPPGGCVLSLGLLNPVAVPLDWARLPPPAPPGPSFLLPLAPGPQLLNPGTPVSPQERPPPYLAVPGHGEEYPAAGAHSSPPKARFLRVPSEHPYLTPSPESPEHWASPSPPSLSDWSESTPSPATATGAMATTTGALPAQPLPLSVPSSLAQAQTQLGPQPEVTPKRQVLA
# Torsin-1A-interacting protein 2 (Homo sapiens), sequence (Q8NFQ8 whole entry, looked up): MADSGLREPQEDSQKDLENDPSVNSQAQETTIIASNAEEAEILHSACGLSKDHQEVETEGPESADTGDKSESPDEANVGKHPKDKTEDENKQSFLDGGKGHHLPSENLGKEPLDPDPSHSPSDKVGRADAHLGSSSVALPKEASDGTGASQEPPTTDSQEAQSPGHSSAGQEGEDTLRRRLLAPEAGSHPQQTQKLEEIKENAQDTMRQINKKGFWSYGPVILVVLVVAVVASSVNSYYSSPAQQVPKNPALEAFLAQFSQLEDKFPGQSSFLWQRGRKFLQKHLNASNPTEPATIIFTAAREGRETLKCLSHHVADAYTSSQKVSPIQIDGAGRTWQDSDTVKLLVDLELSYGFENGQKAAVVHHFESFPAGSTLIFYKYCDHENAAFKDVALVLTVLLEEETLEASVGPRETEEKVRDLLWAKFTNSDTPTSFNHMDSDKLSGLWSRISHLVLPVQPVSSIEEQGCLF
# Epidermal growth factor receptor (Homo sapiens), sequence (P00533 whole entry, looked up): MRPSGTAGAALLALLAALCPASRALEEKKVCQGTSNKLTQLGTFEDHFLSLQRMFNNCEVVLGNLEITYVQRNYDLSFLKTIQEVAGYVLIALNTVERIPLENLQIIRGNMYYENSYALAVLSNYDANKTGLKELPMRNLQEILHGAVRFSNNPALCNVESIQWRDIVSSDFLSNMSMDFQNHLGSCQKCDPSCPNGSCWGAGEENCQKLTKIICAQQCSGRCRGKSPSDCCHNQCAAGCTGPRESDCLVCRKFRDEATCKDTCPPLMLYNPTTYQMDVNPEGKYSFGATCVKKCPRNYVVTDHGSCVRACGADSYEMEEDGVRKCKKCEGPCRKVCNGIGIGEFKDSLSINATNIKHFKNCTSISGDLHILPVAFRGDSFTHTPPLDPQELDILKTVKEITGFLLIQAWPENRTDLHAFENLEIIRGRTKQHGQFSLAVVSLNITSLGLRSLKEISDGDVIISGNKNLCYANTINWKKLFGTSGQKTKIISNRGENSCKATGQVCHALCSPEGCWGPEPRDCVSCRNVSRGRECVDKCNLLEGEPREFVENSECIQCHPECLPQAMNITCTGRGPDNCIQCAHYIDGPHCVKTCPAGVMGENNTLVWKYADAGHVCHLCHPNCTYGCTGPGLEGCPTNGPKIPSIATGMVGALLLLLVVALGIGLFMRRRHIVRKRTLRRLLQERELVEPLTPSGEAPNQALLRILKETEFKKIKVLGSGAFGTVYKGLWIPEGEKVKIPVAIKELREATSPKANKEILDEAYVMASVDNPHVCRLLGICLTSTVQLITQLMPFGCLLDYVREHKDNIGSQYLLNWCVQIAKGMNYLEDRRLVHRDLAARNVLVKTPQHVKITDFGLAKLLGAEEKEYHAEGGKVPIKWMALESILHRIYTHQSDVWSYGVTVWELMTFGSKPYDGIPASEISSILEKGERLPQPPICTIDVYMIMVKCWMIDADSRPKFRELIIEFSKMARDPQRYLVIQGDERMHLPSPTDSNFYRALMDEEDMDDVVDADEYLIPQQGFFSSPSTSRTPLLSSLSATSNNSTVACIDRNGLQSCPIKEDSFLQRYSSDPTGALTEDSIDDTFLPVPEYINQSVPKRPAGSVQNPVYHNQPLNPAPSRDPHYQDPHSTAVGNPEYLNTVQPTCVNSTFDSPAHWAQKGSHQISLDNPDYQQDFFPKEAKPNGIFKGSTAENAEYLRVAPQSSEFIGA
# Fibroblast growth factor 10 (Homo sapiens), sequence (O15520 whole entry, looked up): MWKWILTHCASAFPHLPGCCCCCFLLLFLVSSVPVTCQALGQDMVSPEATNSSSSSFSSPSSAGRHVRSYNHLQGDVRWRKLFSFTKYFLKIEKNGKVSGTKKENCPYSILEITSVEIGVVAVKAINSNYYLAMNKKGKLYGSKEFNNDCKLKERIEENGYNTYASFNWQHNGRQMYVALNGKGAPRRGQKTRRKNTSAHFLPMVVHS
# Follistatin-related protein 3 (Homo sapiens), sequence (O95633 whole entry, looked up): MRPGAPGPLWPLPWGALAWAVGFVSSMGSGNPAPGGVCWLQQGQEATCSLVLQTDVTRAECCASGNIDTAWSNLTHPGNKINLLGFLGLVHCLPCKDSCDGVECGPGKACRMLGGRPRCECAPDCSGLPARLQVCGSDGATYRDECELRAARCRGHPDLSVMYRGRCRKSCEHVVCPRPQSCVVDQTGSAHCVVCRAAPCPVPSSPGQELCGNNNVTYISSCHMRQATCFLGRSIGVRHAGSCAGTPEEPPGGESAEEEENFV
# Dickkopf-related protein 1 (Homo sapiens), sequence (O94907 whole entry, looked up): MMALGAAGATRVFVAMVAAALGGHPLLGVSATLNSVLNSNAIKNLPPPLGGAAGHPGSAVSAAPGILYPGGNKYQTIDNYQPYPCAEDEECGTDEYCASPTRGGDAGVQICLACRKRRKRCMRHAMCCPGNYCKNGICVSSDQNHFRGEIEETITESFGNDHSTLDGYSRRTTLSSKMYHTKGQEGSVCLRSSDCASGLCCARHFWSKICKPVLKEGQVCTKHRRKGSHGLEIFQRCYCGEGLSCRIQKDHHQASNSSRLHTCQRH
Compound,composite z-score [1],z-score [2],z-score [3],z-score [4],composite z-score [5],z-score [6],composite z-score [7],composite z-score [8],composite z-score [9],composite z-score [10],composite z-score [11],composite z-score [12],composite z-score [13],z-score [14],composite z-score [15],composite z-score [16],composite z-score [17],composite z-score [18],composite z-score [19],composite z-score [20]
Cc1ccc(S[C@]2(C(=O)NCC(C)C)CC(=O)N(Cc3ccccc3)[C@@H]2c2ccc(CO)cc2I)cc1,1.3,-1.29 (inactive),-0.927 (inactive),1.66 (inactive),2.55,0.0384 (inactive),0.124,0.8,0.905,0.0537,1.52,0.0143,0.388,-0.531 (inactive),0.417,0.441,0.287,0.75,0.149,0.975
CCCCCN1CC=CC23O[C@@H]4/C=C\CCC(C)OC(=O)C4[C@H]2C(=O)N(CCCCCO)[C@@H]3C1=O (stereo not given in full),-0.103,-1.46 (inactive),-0.773 (inactive),-1.39 (inactive),-1.94,2.19 (inactive),-0.0491,-0.0687,0.0156,-0.149,0.16,-0.499,-0.0779,-0.228 (inactive),-0.57,-0.77,0.361,-0.501,-1.07,-0.362
COC(=O)[C@@]1(Cc2ccc(OC)cc2)[C@H]2c3cc(C(=O)N4CCCC4)n(CCc4c[nH]c5cc(F)ccc45)c3C[C@H]2CN1C(=O)c1ccccc1,1.09,0.548 (inactive),1.2 (inactive),1.75 (inactive),3.54,0.332 (inactive),0.776,0.103,1.08,0.103,1.31,0.185,1.19,-0.332 (inactive),0.875,1.09,0.0022,0.988,-0.0303,0.831
CC(C)CNC(=O)[C@@H]1c2ccccc2C(=O)N(Cc2cc(C(F)(F)F)cc(C(F)(F)F)c2)[C@H]1c1ccc(CO)cc1,0.457,0.976 (inactive),-0.989 (inactive),-0.706 (inactive),0.557,-0.381 (inactive),0.104,-0.96,-0.977,-0.0682,-0.46,0.416,0.822,-0.827 (inactive),-0.633,-1.32,-0.88,-0.736,-0.439,-0.575
COC(=O)[C@@]1(Cc2ccc(OC)cc2)[C@H]2c3cc(C(=O)N4CCCC4)n(Cc4ccccn4)c3C[C@H]2CN1C(=O)c1ccccc1,0.897,0.627 (inactive),0.482 (inactive),1.33 (inactive),3.86,0.245 (inactive),0.346,-0.404,0.979,0.155,0.987,1.33,1.3,-3.17 (inactive),0.928,1.2,-0.0442,0.182,-0.899,0.673
COC(=O)[C@@]1(Cc2ccccc2)[C@H]2c3cc(C(=O)N4CCCC4)n(C)c3C[C@H]2CN1C(=O)c1ccccc1,0.0683,0.29 (inactive),0.68 (inactive),0.0928 (inactive),3.35,0.391 (inactive),0.0165,0.0182,0.732,0.287,0.762,1.23,0.892,-1.91 (inactive),-0.175,0.237,-0.141,0.803,-0.477,1.1
COC(=O)C(CC#Cc1ccc2c(c1)[C@]1(C(=O)N2)[C@H](C(=O)NC[C@H](O)c2ccccc2)[C@H]2C(=O)O[C@H](c3ccccc3)[C@H](c3ccccc3)N2[C@@H]1c1ccc(OCCO)cc1)C(=O)OC,1.54,2.7 (inactive),1.16 (inactive),3.93 (inactive),3.62,-0.207 (inactive),0.14,1.87,1.05,0.345,1.71,1.61,0.0724,0.0839 (inactive),1.3,1.3,0.767,1.46,1.14,1.21
O=C1O[C@@H](c2ccccc2)[C@@H](c2ccccc2)N2[C@@H](c3ccccc3OCCO)[C@]3(C(=O)Nc4ccc(C#CC5(O)CCCCCC5)cc43)[C@@H](C(=O)Nc3nc4ccccc4s3)[C@H]12,1.56,1.39 (inactive),1.96 (inactive),3.42 (inactive),2.19,0.0499 (inactive),0.01,1.33,1.06,1.01,1.04,-0.0444,-0.0735,0.554 (inactive),0.68,1.25,0.369,0.996,0.28,0.251
COC(=O)[C@]1(Cc2ccccc2N=[N+]=[N-])N=C(c2ccc(OCCCO)cc2)O[C@@H]1c1ccccc1N=[N+]=[N-],0.822,0.189 (inactive),-0.0643 (inactive),14.9 (active),0.59,-0.962 (inactive),-0.166,0.347,0.251,-0.0656,1.35,0.0046,0.191,-0.71 (inactive),0.0833,-0.383,-0.049,0.488,-0.0862,0.755
